MITF TRPM1 HTS – increases MITF-driven TRPM1 promoter luciferase signal | SK-MEL-5 TRPM1-promoter luciferase, 24 h; % of positive control, neutral wells = 0 | activation, % at 12.5 µM | actives 0.75% (n = 300,000) | AID 588334;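 active = mean activation of at least 80% with every replicate also reaching 80%; inconclusive = mean reaches 80% but some replicate falls short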;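 note: 0% = neutral control wells and 100% = parthenolide positive control wells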
Statin myotox sup – suppressors of simvastatin-induced myotoxicity in C2C12 myotubes; ATP luminescence, 48 h; scaled: DMSO 0, geranylgeraniol control 100; rescue of ATP level, % at 7.49 µM; actives 0.78% (n = 330,000); AID 602340;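 active = mean ATP rescue above about 67%, or every replicate alone reaching that limit, limit read from the data, passing the limit was not always enough; inconclusive = no clear call, values can overlap the other calls; inactive = mean under the limit and some replicate under it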;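 note: myotubes were challenged with 10 µM simvastatin during compound exposure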
Wnt act – activators of Wnt/beta-catenin signaling; Wnt/beta-catenin reporter cell assay, activator, plate reader; activation, % at 9.35 µM; actives 1.2% (n = 300,000); in the data active = activation above about 30%, passing the limit was not always enough; inconclusive = no clear call, values can overlap the other calls;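 note: 0% = neutral control wells and 100% = positive control wells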
esBAF inh – blocks esBAF chromatin remodeling in mouse ES cells; Bmi1-luciferase knock-in reporter, 24 h; 100% = twice the neutral-well signal; reporter increase, % at 12.5 µM; actives 2% (n = 350,000); AID 602393; in the data active = activation above about 40%; inconclusive = no clear call, values can overlap the other calls;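 note: 0% = median of the plate's neutral control wells and 100% = double that signal; a rise in the Bmi1 reporter signal indicates esBAF inhibition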
* = called active by the depositor; ? = inconclusive; . = no result given. Shown are actives, neighbours in structure and some others; about 3% of the full set was active somewhere.

SMILES	MITF TRPM1 HTS	Statin myotox sup	Wnt act	esBAF inh
CCN(CC)Cc1c(O)ccc2c1O/C(=C\C=C\c1ccccc1)C2=O	-80.1	105.9*	-22.9	-69.1
CCCCn1c(-c2ccoc2C)n[nH]c1=S	.	-3.1	43.2*	7.4
Brc1ccc(-c2nc(-c3ccccc3)no2)o1	26.2	2.9	49.7*	24.0
Cc1cc(/C=C(\C#N)C(=O)NCC2CCCO2)c(C)n1-c1ccc(Cl)cc1 (stereo unspecified)	?	4.2	.	87.6*
CC(C)(C)C(=O)O/N=C(\N)c1ccc(Br)cc1	22.6	.	4.0	.
CCCCCn1c(=O)c(C(=O)c2ccccc2)nc2ccccc21	-5.0	120.8*	-0.4	-2.5
COc1ccc2nc(/N=C(\N)NC(=O)N3c4ccccc4Sc4ccccc43)nc(C)c2c1	-0.8	.	-2.6	.
O=C(COc1ccccc1[N+](=O)[O-])Nc1ccc2c(c1)CCC2	110.7*	9.9	28.8	79.0*
CN(c1ccccc1)c1nc2ccsc2c(=O)s1	98.7*	7.2	6.6	46.6*
O=C(O)c1ccc(/C=C/c2ccc3cccc(O)c3n2)cc1	?	-5.1	16.7	104.1*
Cc1ccc2nc3ccc(N4CCCC4)nn3c(=O)c2c1	93.7*	-4.9	.	38.9
CCOC(=O)c1sc(NC(=O)c2cccs2)cc1C	46.4	-33.9	.	64.5*
COc1ccccc1-c1cn(CC[C@H]2CC[C@@H](NC(=O)C3CCC3)[C@@H](CO)O2)nn1	.	-0.4	.	-4.4
S=C(Nc1ccc(Br)cc1)NC1CCCCC1	29.9	-8.3	7.2	43.4*
O=C(Nc1nc(-c2cccs2)cs1)C1=COCCO1	62.5	.	-6.6	.
COc1ccc2cc(C3=CC(=O)CC(C)(C)C3=O)ccc2c1	.	-13.6	0.5	123.9*
COCC#Cc1ccc2c(c1)O[C@@H](CN(C)Cc1ccccc1)[C@@H](C)CN([C@H](C)CO)S2(=O)=O	.	4.2	.	-5.9
C#Cc1ccc2c(c1)COc1c3ccccc3nn1-2	18.2	-8.9	27.0	10.0
CCc1ccc2c(c1)C(=O)c1ccccc1C2=O	34.7	.	74.4*	.
Cc1c(/C=N/Nc2ccc(C(=O)O)cc2)c2ccccc2n1C	90.3*	-18.4	1.8	66.7*
Cc1ccc(C)c(Cn2nnc3c(=O)[nH]c(C4CCCN(C(=O)CC(C)C)C4)nc32)c1 (stereo unspecified)	-2.4	85.4*	-2.9	3.6
CCOC(=O)C1=C(C)NC(=S)N(C=O)C1c1ccccc1 (stereo unspecified)	-7.7	.	-7.1	.
C=CCn1c(C)cc(C(=O)CSc2nc3ccccc3o2)c1C	46.4	.	47.2*	.
C[C@H]1CCCCO[C@H](CN(C)C)[C@@H](C)CN([C@@H](C)CO)C(=O)c2cc(NS(=O)(=O)c3ccc(F)cc3)ccc2O1	.	-10.8	.	3.8
Cc1cccc(-n2ncc3c(N4CCC(C)CC4)ncnc32)c1	49.3	-3.5	38.3*	9.9
SMILES	MITF TRPM1 HTS	Statin myotox sup	Wnt act	esBAF inh
CCCC(=O)Nc1c(C(=O)OCC)[nH]c2ccccc12	-15.8	-0.8	-1.9	-4.3
CC(=O)c1ccc(NC(=O)c2cc3ccccc3o2)cc1	30.8	-8.0	38.8*	39.1
C[C@@H]1CN([C@@H](C)CO)C(=O)c2cccc(NC(=O)Nc3ccccc3)c2O[C@H]1CN(C)Cc1ccc2c(c1)OCO2	.	2.2	.	7.5
Nc1ccc2nc(-c3ccccc3)cnc2c1	.	.	71.7*	.
C#CCN1C(=O)S/C(=C/C=C/c2ccc(N(C)C)cc2)C1=O	32.4	-7.4	44.8*	79.3*
Cc1noc(C)c1NC(=O)Nc1ccc2c(c1)C(=O)N([C@H](C)CO)C[C@@H](C)[C@H](CN(C)S(C)(=O)=O)O2	.	-18.5	.	-6.3
O=S(=O)(Cc1cc(-c2ccc(Cl)cc2)no1)c1ccccc1	?	-34.2	-3.6	51.0*
O=C(c1cc2c(ccc3ccccc32)o1)N1CCCCC1	31.5	-8.4	38.1*	-19.3
COC(=O)c1ccccc1Sc1c(/C=N/OC(=O)c2ccccc2)c(C(F)(F)F)nn1C	-11.5	.	.	.
COC(=O)CCN(C(=O)c1ccc(Cl)c([N+](=O)[O-])c1)c1ccccn1	-19.6	.	33.0*	.
COCC(=O)N(C)C[C@@H]1Oc2cc(-c3cccnc3)ccc2S(=O)(=O)N([C@@H](C)CO)C[C@H]1C	.	7.1	.	-6.1
C[C@@H]1CN([C@H](C)CO)C(=O)Cc2cc(NS(=O)(=O)c3ccc(F)cc3)ccc2O[C@H]1CN(C)C(=O)Nc1ccc(C(F)(F)F)cc1	.	-4.7	.	-1.4
Cc1cc(N2CCN(C(=O)c3ccco3)CC2)n2ncnc2n1	8.3	.	-4.7	.
CCOC(=O)n1c(=O)n(Cc2ccccc2)c2ccccc21	-5.1	.	.	.
CCOC(=O)C(Cc1ccccc1)C(=O)Nc1ccc(NC(=O)C(Cc2ccccc2)C(=O)OCC)cc1 (stereo unspecified)	5.7	.	.	.
COc1ccc(Cc2c(-c3ccc(F)cc3)nc3ccc(Cl)cn23)c(C)c1	.	5.6	-1.2	44.1*
C[C@H](CO)N1C[C@H](C)[C@H](CN(C)S(=O)(=O)c2ccccc2)OCCCC[C@H](C)Oc2ccc(NS(=O)(=O)c3cccs3)cc2C1=O	.	.	.	10.7
COc1ccc(NC(=O)Nc2cccc3c2O[C@H](CN(C)S(=O)(=O)c2ccccc2)[C@H](C)CN([C@H](C)CO)C3=O)cc1	.	-17.9	.	17.4
COc1ccc(CCC(=O)Nc2ccc(-c3noc(-c4ccc(OC)c(OC)c4)n3)cc2)cc1	15.0	23.0	.	42.8*
C[C@H](CO)N1C[C@H](C)[C@H](CN(C)Cc2ccc3c(c2)OCO3)Oc2ccc(NC(=O)CCCCCC(=O)Nc3ccccc3N)cc2CC1=O	.	103.4*	.	-16.4
C[C@@H]1CN([C@H](C)CO)S(=O)(=O)c2ccc(-c3cncnc3)cc2O[C@H]1CN(C)C(=O)C1CCCCC1	.	-8.1	.	6.0
Cc1cccc(NC2SC(=O)N(c3ccccc3)C2=O)c1 (stereo unspecified)	0.1	-2.3	.	54.8*
O=c1oc2ccccc2c2[nH]ccc12	-1.6	0.3	-1.3	-6.2
COc1ccc(NC(=O)c2cc3ccccc3o2)cn1	104.0*	-6.3	42.8*	68.5*
CC(C)(C)C(=O)O/N=C(\N)COc1cccc(Cl)c1	54.8	-3.6	10.8	81.1*
SMILES	MITF TRPM1 HTS	Statin myotox sup	Wnt act	esBAF inh
C[C@@H]1CN([C@@H](C)CO)C(=O)c2cc(-c3ccc(C(=O)N(C)C)cc3)cnc2O[C@@H]1CN(C)C(=O)c1ccncc1	.	5.9	.	-3.0
C[C@H]1CCCCO[C@H](CN(C)C(=O)Nc2ccc(C(F)(F)F)cc2)[C@@H](C)CN([C@@H](C)CO)C(=O)c2cc(NS(C)(=O)=O)ccc2O1	.	.	.	1.4
O=C(Cc1ccc(Cl)c(Cl)c1)OCC(=O)c1ccc[nH]1	6.0	11.9	.	-5.3
C[C@H](CO)N1C[C@H](C)[C@H](CN(C)CC2CC2)Oc2c(cccc2N(C)C)C1=O	.	10.8	.	0.1
C[C@@H]1CN([C@H](C)CO)C(=O)c2cc(NC(=O)Cn3cnnn3)ccc2O[C@H]1CN(C)S(C)(=O)=O	.	.	.	-2.3
O=C(Nc1cccc2ccccc12)c1ccc(Br)o1	2.5	50.2	.	-14.0
COc1cccc(NC(=O)c2ccnc(N3CCC(C(=O)NCc4ccccc4OC)CC3)c2)c1	43.1	-37.7	11.4	72.8*
Cc1noc(C)c1S(=O)(=O)Nc1ccc2c(c1)C(=O)N([C@@H](C)CO)C[C@@H](C)[C@H](CN(C)S(=O)(=O)c1ccc(Cl)cc1)OCCCC[C@@H](C)O2	.	-10.4	.	6.6
O=C(Nc1nc(-c2ccc(F)c(F)c2)cs1)C1=COCCO1	62.3	-3.8	8.6	52.6*
CC(C)NC(=O)N(C)C[C@H]1Oc2cc(C#CC3CC3)ccc2S(=O)(=O)N([C@H](C)CO)C[C@H]1C	.	-2.6	.	-1.0
